Source: PubChem (Sanford-Burnham Center for Chemical Genomics)
Shown are actives, neighbours in structure and some others; about 4% of the full set was active somewhere.
HIF-2a block: HIF-2a reporter inhibitors, primary screen, luminescence, 786-0 RCC cells. 786-0 RCC cells HIF-2a reporter, luciferase luminescence, overnight. inhibition, % at 18.8 µM. 0.72% of 360,000 active. AID 624352, 2012;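 active means inhibition of the luminescence signal of 40% or more relative to plate controls, in a single-dose primary screen at 18.75 µM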
TROY NFkB inh: inhibitors of TROY-driven NF-kB signaling, primary screen, Q293 LMP1-TROYcd cells, NF-kB luciferase, uHTS | Q293 LMP1-TROYcd NF-kB luciferase reporter, 4 h | inhibition, % at 10 µM | 0.98% of 360,000 active;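 active means compounds whose plate-normalised and pattern-corrected inhibition of the luciferase reporter signal at the single screening dose is 50% or more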
KKLEB tox: cytotoxicity in KKLEB CF airway cells, primary screen, cytotoxicity control for CF NF-kB inhibitor project, cell-based, uHTS, fluorescence assay plates. KKLEB CF airway cells viability, ATPlite luminescence, overnight; stronger effect = lower value; cells stimulated with P. aeruginosa culture filtrate. activity change (cytotoxicity), % at 5 µM. 0.36% of 360,000 active. AID 602141, 2011;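 active means corrected activity change at or below -50% at 5 µM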
CF NFkB inh: inhibitors of PAF-induced NF-kB signaling, primary screen, cell-based, GFP fluorescence, uHTS; 0.86% of 360,000 active; inhibition, % at 5 µM; KKLEB NF-kB-GFP reporter, GFP fluorescence overnight;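 active means at least 50% inhibition at 5 µM, scaled per plate between neutral and stimulator controls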;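 further: PAF is a Pseudomonas aeruginosa culture filtrate used as stimulus; plate controls were PAF-stimulated DMSO wells for no effect and unstimulated DMSO wells for full effect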
Peg3 prom inh: Peg3 promoter-driven luciferase inhibitors, primary screen, cell-based, HeLa, luciferase luminescence; HeLa PEG-Prom luciferase reporter, overnight; inhibition, % at 20 µM; 1.7% of 360,000 active; AID 588405, 2011;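 active means inhibition of at least 50% at 20 µM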
TWEAK-Fn14 inh: inhibitors of TWEAK-Fn14 signaling, primary screen, luciferase reporter cells, uHTS; TWEAK-stimulated Fn14 reporter cells, luciferase luminescence, 8 h; inhibition, % at 10 µM; 2% of 360,000 active; in the data active means inhibition above about 50%
* marks the source's active call; other numbers are inactive results; nt = no result shown.

SMILES | HIF-2a block | TROY NFkB inh | KKLEB tox | CF NFkB inh | Peg3 prom inh | TWEAK-Fn14 inh
Oc1c(Cl)cccc1Cc1cc(Cl)cc(Cl)c1O | -3 | 66* | -19 | 61* | 49 | 65*
COc1cccc(C(c2nnnn2C(C)(C)C)N2CCC3(CC2)C(=O)NCN3c2ccccc2)c1OC (configuration not stated) | 22 | 11 | 6 | -16 | 15 | 13
COc1cc(/C=C/c2nc3ccccc3c(=O)n2-c2ccc(O)cc2)ccc1O | 7 | 27 | -7 | -40 | 42 | 54*
CC(C)(C)n1nnnc1C(CCc1ccccc1)N1CCC2(CC1)C(=O)NCN2c1ccccc1 (configuration not stated) | -14 | 17 | -23 | 6 | 30 | 29
c1ccc(Nc2ccc(Nc3ccccc3)cc2)cc1 | -228 | -35 | 2 | 2 | -156 | -10
C[C@]12CC[C@@H]3c4ccc(O)c(O)c4CC[C@H]3[C@@H]1CC[C@@H]2O | -21 | 17 | 8 | 34 | 5 | 55*
N#CC1c2ccccc2C=CN1C(=O)c1ccc(N(CCCl)CCCl)cc1 (configuration not stated) | 10 | -6 | 3 | -17 | 20 | -33
OCC1OC(n2cnc3cc(Cl)c(Cl)cc32)C(O)C1O (configuration not stated) | 7 | 54* | -11 | 28 | 8 | 21
COC(=O)C1=C(c2ccc(F)cc2OCc2ccccc2)C[C@@H]2CC[C@H]1N2C(=O)NCCCc1ccccc1 | 10 | 2 | -4 | 0 | 29 | 18
C(=NC1CCCCC1)c1c[nH]c2ccccc12 | 2 | 2 | -8 | 22 | -7 | 9
CC1CC2CC(=O)CCC2(C)C2CCC3(C)C(O)CCC3C12 (configuration not stated) | 3 | -1 | 5 | 13 | 34 | -26
COc1ccc(S(=O)(=O)NC(CC(=O)N2CCC3(CC2)OCCO3)c2ccco2)cc1 (configuration not stated) | 7 | 15 | 6 | -7 | -2 | 90*
NC(N)=N/N=C/c1ccc(N(c2ccccc2)c2ccccc2)cc1 | 95* | 69* | 0 | -5 | 105* | 12
CCC(c1nnnn1-c1ccc(OC)cc1)N1CCC2(CC1)C(=O)NCN2c1ccccc1 (configuration not stated) | 10 | 9 | -3 | 2 | 16 | -10
CC1=Nc2ccccc2/C1=C/c1c(O)[nH]c(=O)[nH]c1=O | 25 | 1 | -6 | -4 | 10 | 8
C=CCN1C(=O)NC(=O)/C(=C/C=C/c2ccccc2)C1=O | 16 | -10 | 0 | -14 | 24 | 2
C[C@@H]([C@@H](O)c1ccccc1)N(C)C(=O)Cc1ccccc1 | 13 | -25 | 13 | -19 | 3 | 8
O=c1[nH]c2ccccc2n1C1CCN(C(c2ccccc2OC(F)(F)F)c2nnnn2Cc2ccccc2)CC1 (configuration not stated) | -51 | 61* | -54* | 82* | 92* | 61*
O=[N+]([O-])c1ccc(O)c([N+](=O)[O-])c1 | -8 | -1 | -13 | 23 | -2 | 18
CC(C)(C)n1nnnc1C(C1CC1)N1CCC(n2c(=O)[nH]c3ccccc32)CC1 (configuration not stated) | -2 | 4 | 2 | -3 | 23 | 5
COc1ccc(-n2c(/C=C/c3ccc(O)c(O)c3)nc3ccccc3c2=O)cc1 | 18 | -5 | -11 | -30 | 55* | 17
C[C@]12CC[C@@H](O)C[C@@H]1CC[C@@H]1[C@@H]2CC[C@]2(C)C(=O)[C@H](O)C[C@@H]12 | 1 | -7 | 7 | 5 | -2 | 17
O=C1NCN(c2ccccc2)C12CCN(C(c1cccc3ccccc13)c1nnnn1C1CCCC1)CC2 (configuration not stated) | 2 | 15 | -11 | 41 | 32 | 8
O=C1NCN(c2ccccc2)C12CCN(C(CCc1ccccc1)c1nnnn1Cc1ccccc1)CC2 (configuration not stated) | -45 | 31 | -39 | 23 | 59* | 42
CCOC(=O)C1(c2ccccc2)CCN(CCC(=O)Nc2cccc(Br)c2)CC1 | 9 | 0 | 2 | 0 | 59* | -21
SMILES | HIF-2a block | TROY NFkB inh | KKLEB tox | CF NFkB inh | Peg3 prom inh | TWEAK-Fn14 inh
C[C@@]12CC[C@@H](c3cc4c(cc3C1)OCO4)N2c1ccccc1 | 11 | nt | nt | nt | nt | nt
CCN(CC)c1ccc(C=C2C(=O)NC(=S)NC2=O)cc1 | 68* | -8 | -13 | 66* | 104* | 17
Clc1ccc(C(c2ccc(Cl)cc2)n2cc[n+](CC(OCc3ccc(Cl)cc3Cl)c3ccc(Cl)cc3Cl)c2)cc1 (configuration not stated) | 97* | 80* | 8 | 56* | 102* | 77*
O=c1[nH]c2ccccc2n1C1CCN(C(c2cccc3ccccc23)c2nnnn2-c2ccc3c(c2)OCCO3)CC1 (configuration not stated) | -19 | 24 | -85* | 84* | 71* | 46
CC1=CC(C)CC(C)OC(=O)CC(c2ccc(O)cc2)NC(=O)C(Cc2c(Br)[nH]c3ccccc23)N(C)C(=O)C(C)NC(=O)C(C)C1 (configuration not stated) | 24 | 70* | -81* | 91* | 76* | 4
O=C1C(Br)C2CCC1C2C(=O)O (configuration not stated) | 9 | -11 | 6 | 6 | 2 | -15
Cc1cccc(-c2nc3ccc(C(=O)N4CCC5(CC4)OCCO5)cc3nc2-c2cccc(C)c2)c1 | 9 | 8 | -6 | 18 | 56* | -9
CCCCn1c(O)c(C(=O)/C=C/c2ccc3c(c2)OCO3)c(=O)[nH]c1=O | 19 | -4 | -12 | -20 | -1 | -1
CCC(c1nnnn1-c1ccc2c(c1)OCCO2)N1CCC2(CC1)C(=O)NCN2c1ccccc1 (configuration not stated) | 9 | -16 | -41 | 14 | 12 | -1
Clc1ccc(COC(Cn2ccnc2)c2ccc(Cl)cc2Cl)cc1 (configuration not stated) | 15 | 10 | -14 | 29 | 9 | -16
CC1(C)C[C@H]2C=C(C=O)[C@]3(C=O)C[C@]3(C)[C@H]2C1 | 23 | 7 | -37 | 77* | 105* | 84*
CN1CCN(c2ccc([N+](=O)[O-])c3no[n+]([O-])c23)CC1 | 61* | -8 | -56* | 59* | 102* | 104*
CCOC(=O)[C@]12Cc3cc(C)ccc3[C@H]1N(CCC(=O)OC)C(=O)c1ccccc12 | 25 | 21 | nt | nt | nt | 18
